Results reported in ChEMBL document CHEMBL4513216, “Probing the Open Global Health Chemical Diversity Library for Multistage-Active Starting Points for Next-Generation Antimalarials” (ACS Infect Dis, 2020).
About 2,100 (3.2%) of roughly 65,000 compounds showed an effect of 50% or more. The median lay at about -52%. The sample as a whole holds a higher share of strong results than the screen did.

Tested on: Plasmodium falciparum
Test: Screen against P. falciparum Asexual Blood Stage (ABS), at 5uM
Assay type: functional, Dd2
Settings: tested at 5 uM

Row | SMILES | INHIBITION [%]
1 | CCOc1ncccc1CNC(=O)c1c(C)oc(C)c1C | 58.4
2 | O=C(c1cc(C2CC2)no1)N1C[C@@H]2CC[C@H]1CN(Cc1ccccn1)C2 | 9.2
3 | COc1ccc(-c2cc(CN)ccc2F)c(OC)c1OC | 13.4
4 | Fc1ccc(NC2CCCN(Cc3ccncc3)C2)cc1 (stereo not given) | -65.4
5 | CN(C)C[C@H]1OC[C@@H]2CCN(S(=O)(=O)c3ccc(F)cc3)C[C@@H]21 | 50.5
6 | COc1ccc(F)c(CN2CCCC(O)(CNCC(C)(C)C)C2=O)c1 (stereo not given) | 50.2
7 | Cc1nn(C)c(N(C)C)c1CNCC(O)COc1cccc(F)c1 (stereo not given) | -0.711
8 | Cc1ccc(-n2ncc(C(=O)NC3CCCCC3)c2N)cc1 | -125
9 | Cc1ccc(OCC(=O)Nc2ccc(S(C)(=O)=O)cc2)cc1C | -89.1
10 | CN1CCc2c1nc1c(c2N)CCC1 | -64.6
11 | CO[C@H]1CN(Cc2cc(Cn3cncn3)c(C)cc2C)CC[C@H]1N | -28.2
12 | O=C1NCCN1C1CCN(Cc2coc(-c3ccc(F)cc3)n2)CC1 | -71.8
13 | Cc1nc(CN(C)c2nccc(N(C)C)n2)cs1 | 27.2
14 | COC(=O)c1cc(OCC2CCC2)cc(C(=O)N[C@@H](C)CO)c1 | -90
15 | Cc1c(C(C)NC(=O)N2CCN(C3CCCC3)CC2)cnn1C (stereo not given) | -70.2
16 | CN(Cc1ccco1)C1CCC12CCN(C(=O)N1CCCC1)CC2 (stereo not given) | -76
17 | CCO[C@H]1CO[C@@]2(CCCN(Cc3scnc3C)C2)C1 | -22.6
18 | COCCN1CCC2(CC1)CCN(Cc1ccccn1)CC2 | 52.2
19 | Fc1ccc(CN2CCc3ncnc(C4CCOC4)c3CC2)cc1 (stereo not given) | -78.8
20 | COc1cc(CNCc2ccnc(N3CCCCC3)c2)cc(OC)c1 | 61.4
21 | Cc1c(C)n(Cc2ccccn2)c2nc3c(c(N)c12)CCCC3 | 46.7
22 | O=C(COc1ccc(F)cc1)N1CCO[C@H]2[C@@H](OCC3CC3)CC[C@@H]21 | -24
23 | Cc1ccc(N2CCc3ncnc(C4CC4)c3CC2)nn1 | -150
24 | Cc1ccc(F)c(S(=O)(=O)N2CCCC2c2ccncc2)c1 (stereo not given) | -73.9
25 | NC(CC1CCCC1)c1ccc(Oc2ccccc2)cc1 (stereo not given) | 79.9
26 | COc1cccc(OC)c1-c1ccnc2cc(CC(=O)NC(C)C)nn12 | -158
27 | Cc1ccc2c(ccn2CCC(=O)NC[C@@H]2CCCN3CCCC[C@H]23)c1 | 52

Row | SMILES | INHIBITION [%]
28 | Cc1ncsc1C(=O)NC1CCN(Cc2ccc(C(F)(F)F)cc2)CC1 | -104
29 | COc1ccc(CN2CCOCC3(CCN(C4CCOCC4)C3)C2)cc1 (stereo not given) | 61
30 | CCN1CCO[C@]2(CCC[C@H]2COCc2csc(C)n2)C1 | 57.7
31 | Cc1cccnc1CC(C)Nc1nc(N)nc2c1CCNC2 (stereo not given) | -92
32 | Cc1occc1C(=O)N1CCC2(CCC2NC(=O)c2ccn(C)c2)CC1 (stereo not given) | -23.1
33 | c1cncc(-c2noc(CN3CCOC(Cn4cccn4)C3)n2)c1 (stereo not given) | 10.9
34 | CC(C)CNc1cc(-c2c[nH]nc2C2CCN(C(=O)C3CC3)C2)ccn1 (stereo not given) | 84.6
35 | Cc1ccc(N2CC[C@H]3O[C@@H](C(=O)N4CCCO4)CC[C@H]32)nn1 | -24.1
36 | CC(C)COCC1CN(Cc2ccc3c(c2)OCO3)Cc2ncn(C)c21 (stereo not given) | 38.7
37 | COc1ccc2c(c1)C(=O)NC1(CC2)CCN(Cc2ccccc2)C1 (stereo not given) | 64.7
38 | O=C(NC[C@H]1OC[C@@H](N(CC2CC2)CC2CC2)[C@@H]1O)Nc1ccccc1 | 64.8
39 | CC1CN(Cc2ccccc2)CCCN1CCCS(C)(=O)=O (stereo not given) | 53.2
40 | CC(=O)N1CCCC1c1cncc(Oc2ccc(F)cc2)n1 (stereo not given) | -118
41 | Cc1nc(N)sc1C(=O)N[C@H]1CN(CCO)C[C@@H]1C1CC1 | -82.2
42 | CN1CCS(=O)(=O)[C@@H]2CCN(C(=O)c3ccccc3)CC[C@@H]21 | -102
43 | COc1ncccc1CNC(=O)c1ccco1 | -16.5
44 | CNC(=O)NC(=O)CN1CCCC(Cc2ccccc2OC)C1 (stereo not given) | -87.4
45 | N#Cc1ccsc1NC(=O)CN1CCOC(Cn2cccn2)C1 (stereo not given) | -49.6
46 | O=C(O)c1cc(-c2ccc3c(c2)OCO3)cc(S(=O)(=O)NC2CC2)c1 | -33.6
47 | Cn1nc(CNC(=O)c2ccc3nsnc3c2)c2c1CCOC2 | -37.5
48 | COc1ccc(CNCc2ccnc(N3CCCCC3)c2)cc1OC | -9.72
49 | CCc1noc(C)c1C(=O)N1CCCCC1Cn1cc(C)cn1 (stereo not given) | -104
50 | Cc1cc(CNC(=O)NC(C)(CO)C2CC2)c(C)s1 (stereo not given) | -55.5
51 | CC1CCCN(S(=O)(=O)NCCNC(=O)c2ncccc2O)C1 (stereo not given) | -122
52 | O=c1oc(-c2cccs2)nn1CC(O)c1ccc2c(c1)CCC2 (stereo not given) | -20
53 | COc1ccc(CN2C[C@H]3CC[C@](O)(c4ccc(C)cn4)[C@H]3C2)c(F)c1 | 17.3
54 | Cc1cc(NC(=O)CCn2nc(C)c3ccccc32)n(C(C)C)n1 | -75.1

Row | SMILES | INHIBITION [%]
55 | CC(C(=O)Nc1ccccc1F)S(C)(=O)=O (stereo not given) | -75.4
56 | Cn1cc(C2CCCN2CCCn2c(=O)oc3ccccc32)cn1 (stereo not given) | 8.65
57 | CC(NC1CCN(CCS(C)(=O)=O)CC1)c1ccc(Cl)cc1 (stereo not given) | 58.2
58 | OC(CNCCn1cccn1)c1cccc(F)c1 (stereo not given) | -25.4
59 | CN1CCC(N(C)C[C@H]2CC[C@@H](Cc3cccc(CO)c3)O2)CC1 | -125
60 | Nc1ccc(-c2cc(O)cc(CCC3CCCCN3)c2)cn1 (stereo not given) | -92.8
61 | CN(Cc1ccccc1CNC(=O)C1CNC(=O)N1)C1CCCCC1 (stereo not given) | -35
62 | CNc1cc(C)nc(C2COCCN2Cc2csc(C)n2)n1 (stereo not given) | -146
63 | Cn1nc(COCC2CC2)c2c1CCN(Cc1cccs1)C2 | -41.4
64 | O=C(C1CNCCN1C(=O)CCOc1ccccc1)N1CCOCC1 (stereo not given) | -116
65 | COc1ccc(-c2ccccc2CN)c(OC)c1 | 60.2
66 | COc1ccc(CNCCC(=O)N2CCc3sccc3C2)cc1O | 36.4
67 | CN1CCN(C2CCN(Cc3nnc(C(C)(C)C)o3)CC2)C1=O | -117
68 | CC(NCC(=O)NCC(=O)Nc1ccc(F)cc1)c1cccs1 (stereo not given) | -69.5
69 | Fc1cccc(N2CCCC3(CN(Cc4ccncc4)CCO3)C2)c1 (stereo not given) | 38.4
70 | CCc1nnc(Nc2cccc(C3CCN(c4cnccn4)CC3)n2)s1 | 55.5
71 | FC(F)c1nnc2ccc(N3CCC4(CCOC4)C3)nn12 (stereo not given) | -52.7
72 | COCCNc1cccc(C2CCCN2)n1 (stereo not given) | -86.4
73 | COc1ccc(Cl)cc1NCc1cc(C)on1 | -142
74 | CCCc1nc2c(c(C)c(C)n2Cc2ccccn2)c(N)c1CC | 59.4
75 | Cc1ccnn1CCC(=O)N1C[C@@H]2CC[C@H]1CN(CC(=O)N(C)C)C2 | -46.9
76 | CS(=O)(=O)C1(C(=O)NC2CCc3nccn3C2)CCCC1 (stereo not given) | -105
77 | Cc1noc(C)c1CN1CCN(CCN(C)C)c2ncccc2C1 | 23.7
78 | CN(C)c1ccc(-c2cc(C(=O)O)cc(S(=O)(=O)NC3CC3)c2)cc1 | 57.2
79 | CCC[C@@H]1CN(Cc2cc3c(cc2OC)OCCO3)C[C@H]1C(=O)O | -28.5
80 | Cn1cccc1C(=O)N1CCn2cc(CN3CCCC3)nc2C1 | -26.2
81 | OC1CCN(Cc2cc3c(cc2Br)OCCO3)CC1 | -16.3

Row | SMILES | INHIBITION [%]
82 | Cc1nc(-n2nc(-c3cccs3)cc2N)[nH]c(=O)c1C | -26.1
83 | Cc1cc(CN(C)Cc2ncc(-c3ccccc3)o2)no1 | -107
84 | COc1ccccc1CNC(Cc1cccs1)c1nc(C)cs1 (stereo not given) | -11.1
85 | Cc1nc(CN2CCCC(NCCOc3ccccc3)C2)no1 (stereo not given) | -55.9
86 | CN1CCN(C(=O)c2occc2CN2C(=O)Cc3ccccc32)CC1 | 54.3
87 | Cc1nc(C)n(CC2CCCN2Cc2nc(N)c3ccccc3n2)n1 (stereo not given) | -98.4
88 | O=C(C1CCCC1)N1CCCC(c2cccc(-n3ccnc3)n2)C1 (stereo not given) | -46.4
89 | N#CCCNC(=O)CN1CC(n2cccn2)C1 | -21.3
90 | COCCN1CCC2(CC1)CC(NC(=O)CC1CC1)c1ccccc1O2 (stereo not given) | -92.9
91 | Cc1ccnc(NCCCN2CCc3ccccc32)n1 | 19.8
92 | CCC(C)n1c(SCC(=O)N2CCOCC2)nc2cc(C)[nH]c2c1=O (stereo not given) | -77
93 | O=C(O)c1cn(CC2CCCN(c3nccc4occc34)C2)nn1 (stereo not given) | -30.1
94 | CN(C)C1CCC2(CCN(Cc3nccn3C)CC2)c2ccccc21 (stereo not given) | 24.3
95 | Cc1ccc2c(c1)OCCCC2NC1CCN(C)CC1 (stereo not given) | 50.3
96 | Fc1cccc(CN2CCOC3(COCCN(CC4CC4)C3)C2)c1 (stereo not given) | 63.4
97 | COc1cccc(OCCc2nc3c(cc2C(N)=O)CCC3)c1 | -58.5
98 | Cc1ccc(C(C(=O)NC(C)(C)CN2CCCC2)N(C)C)cc1 (stereo not given) | 52
99 | O=C1COC2(CCN(Cc3ccoc3)CC2)CN1c1ccsc1 | -66
100 | COc1ccc(CNC2CCN(c3ccccc3)C2)cc1O (stereo not given) | 40.9
101 | COCC1CC2(CCN(C(C)=O)CC2)CN1Cc1csc(C)n1 (stereo not given) | -7.46
102 | O=C1Nc2ccccc2CN(CC2CC2)C12CCNC2 (stereo not given) | -2.03
103 | Cc1cnn(CCNCC(O)COc2ccc(Cl)cc2Cl)c1 (stereo not given) | 20.2
104 | O=c1ccc(-c2cccs2)nn1CN1CCN(c2ccccn2)CC1 | -115
105 | CN(C)CCN1CCN(Cc2cccc(C#N)c2)Cc2cccnc21 | 65.1
